Experimental data from PubChem BioAssay AID1159580 (chemical genetic matrix, 2015).
Hit rate of the full screen: of about 5,500 compounds, about 2,000 (36%) were called active. Inconclusive results (about 18%) are left out. Cut-off read from the data, not from the text of the source: active = normalized growth mostly below about 0.91 (no sharp cut-off); inconclusive = no clear call, values can overlap the other calls; inactive = mostly above about 0.92. This is one part of the list.

Test: chemical genetic growth profiling, strain panel (AID 1159580);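 note: tested at 20 µM; growth read once vehicle control cultures reached saturation at 30 °C; 1 = growth at the plate median or of vehicle wells; lower values mean less growth of the strain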
Conditions: S. cerevisiae deletion strains, growth OD
[1] = locus YAL013W, strain DEP1, hits give low values
[2] = locus YBR229C, strain ROT2, hits give low values
[3] = locus YDL101C, strain DUN1, hits give low values
[4] = locus YDR150W, strain NUM1, hits give low values
[5] = locus YGR078C, strain PAC10, hits give low values
[6] = locus YHR030C, strain SLT2, hits give low values
[7] = locus YLR039C, strain RIC1, hits give low values
[8] = locus YLR262C, strain YPT6, hits give low values
[9] = locus YMR263W, strain SAP30, hits give low values
[10] = locus YNL153C, strain GIM3, hits give low values
[11] = locus YNL322C, strain KRE1, hits give low values
[12] = locus YPL055C, strain LGE1, hits give low values
[13] = locus YPL241C, strain CIN2, hits give low values
[14] = locus YMR307W, strain GAS1, hits give low values

Measured: normalized growth

O=C(CSCc1cccc2ccccc12)NNC(=O)c1ccc(F)cc1
inactive: [1] 0.998 | [2] 0.988 | locus YCL061C, strain MRC1, hits give low values 1 | [3] 1 | [4] 0.979 | locus YEL061C, strain CIN8, hits give low values 0.992 | [5] 0.993 | [6] 0.93 | locus YHR087W, strain rtc3, hits give low values 0.98 | locus YJR043C, strain POL32, hits give low values 0.988 | locus YJR075W, strain HOC1, hits give low values 0.983 | locus YKL190W, strain CNB1, hits give low values 0.991 | [7] 0.958 | locus YLR058C, strain SHM2 (second series), hits give low values 0.982 | locus YLR085C, strain ARP6, hits give low values 0.978 | [8] 0.919 | locus YML094W, strain GIM5, hits give low values 1.08 | locus YMR219W, strain ESC1, hits give low values 0.99 | [9] 0.984 | [10] 0.985 | locus YNL298W, strain CLA4 (second series), hits give low values 0.949 | [11] 1 | locus YNR030W, strain Alg12, hits give low values 0.955 | [12] 1 | [13] 0.989 | locus YPR135W, strain CTF4, hits give low values 1.07

CC(C)(C)C1(O)CCN2CC3c4ccccc4CCc4cccc(c43)C2C1 (configuration not stated)
inactive: [1] 1.02 | locus YAL040C, strain CLN3, hits give low values 0.975 | locus YCL061C, strain MRC1 (second series), hits give low values 0.986 | [4] 1 | locus YDR363W, strain ESC2, hits give low values 1.04 | locus YER002W, strain NOP16, hits give low values 0.993 | [9] 1.01 | [14] 1.02 | [10] 0.983 | locus YNL175C, strain NOP13, hits give low values 0.996 | locus YNL197C, strain WHI3, hits give low values 0.972 | locus YNL224C, strain SQS1, hits give low values 0.997 | [11] 1.01 | locus YOR083W, strain WHI5 (second series), hits give low values 1.01 | [12] 1.02 | [13] 0.999

CC1(C)OC(=O)C=CC2(C)C1CC(O)C1(C)C2CCC2(C)C(c3ccoc3)OC(=O)C3OC321 (configuration not stated)
inactive: [1] 1.02 | locus YBR021W, strain FUR4, hits give low values 0.971 | [2] 1.01 | locus YCL029C, strain bik1, hits give low values 1.02 | locus YDL035C, strain GPR1, hits give low values 1.01 | locus YDL074C, strain BRE1, hits give low values 1.02 | [3] 1.01 | locus YDL134C, strain PPH21, hits give low values 1.01 | locus YDL185W, strain tfp1, hits give low values 1.02 | locus YDL192W, strain arf1, hits give low values 1.01 | locus YDR101C, strain arx1, hits give low values 0.998 | locus YDR162C, strain NBP2, hits give low values 1.04 | locus YDR318W, strain mcm21, hits give low values 1.01 | locus YDR388W, hits give low values 1.02 | locus YDR502C, strain sam2, hits give low values 1.04 | locus YER110C, hits give low values 1.02 | locus YER155C, strain BEM2, hits give low values 0.996 | locus YER167W, strain BCK2, hits give low values 0.997 | locus YGL078C, strain dbp3, hits give low values 1.01 | locus YGL086W, strain mad1, hits give low values 1.01 | locus YGL248W, strain PDE1, hits give low values 1.01 | [5] 1 | locus YGR135W, strain pre9, hits give low values 1.04 | locus YGR252W, strain gcn5, hits give low values 0.965 | [6] 1.01 | locus YHR079C, strain IRE1 (second series), hits give low values 1.01 | locus YHR094C, strain hxt1, hits give low values 1.02 | locus YHR129C, strain ARP1, hits give low values 1 | locus YHR200W, strain rpn10, hits give low values 1.01 | locus YIL066C, strain RNR3, hits give low values 1.01 | locus YIL073C, strain SPO22, hits give low values 1.03 | locus YIL125W, strain kgd1, hits give low values 1.02 | locus YIR030C, strain dcg1, hits give low values 1.01 | locus YJL095W, strain BCK1, hits give low values 1.03 | locus YJL134W, strain LCB3, hits give low values 1.01 | locus YJL168C, strain set2, hits give low values 1.01 | locus YJL187C, strain SWE1 (second series), hits give low values 1.01 | locus YKL009W, strain mrt4, hits give low values 1.01 | locus YKL068W, hits give low values 1.02 | locus YKL085W, strain MDH1 (second series), hits give low values 1 | locus YKL085W, strain MDH1, hits give low values 1 | locus YKR001C, strain vps1, hits give low values 1.04 | [7] 1.05 | locus YLR058C, strain SHM2, hits give low values 1.01 | locus YLR102C, strain apc9, hits give low values 1.01 | [8] 1.09 | locus YLR268W, strain sec22, hits give low values 1.02 | locus YLR330W, strain CHS5, hits give low values 1.01 | locus YLR342W, strain FKS1 (second series), hits give low values 0.995 | locus YLR371W, strain rom2, hits give low values 0.997 | locus YLR418C, strain cdc73, hits give low values 1.05 | locus YML016C, strain PPZ1, hits give low values 1.01 | locus YML032C, strain rad52, hits give low values 1.02 | locus YML124C, strain tub3, hits give low values 1.01 | locus YMR078C, strain ctf18, hits give low values 1 | locus YMR223W, strain ubp8, hits give low values 1.01 | [9] 1.01 | [14] 1.06 | locus YNL067W, strain RPL9B, hits give low values 1.02 | [10] 1.01 | locus YNL233W, strain BNI4, hits give low values 1.01 | locus YNL250W, strain rad50, hits give low values 1.01 | locus YNL271C, strain bni1, hits give low values 1.01 | locus YNL298W, strain CLA4, hits give low values 1.04 | locus YNL307C, strain MCK1, hits give low values 1.02 | [11] 1 | locus YNR052C, strain pop2, hits give low values 1.02 | locus YOL012C, strain htz1 0.873 | locus YOL147C, strain pex11, hits give low values 1.01 | locus YOR061W, strain CKA2, hits give low values 1.01 | locus YOR069W, strain VPS5, hits give low values 1.01 | locus YOR136W, strain idh2, hits give low values 1.02 | locus YOR144C, strain elg1, hits give low values 1.01 | locus YOR184W, strain ser1, hits give low values 0.995 | locus YOR316C, strain cot1, hits give low values 1.02 | [13] 1.01 | locus YPR119W, strain clb2, hits give low values 1 | locus YPR141C, strain kar3, hits give low values 1.01 | locus YPR167C, strain met16, hits give low values 1 | strain wtn01, hits give low values 1.01
